# Screens deposited in PubChem by National Center for Advancing Translational Sciences (NCATS).
# DT40 TDP1 no CPT: qHTS for Inhibitors of human tyrosyl-DNA phosphodiesterase 1 (TDP1): qHTS in cells in absence of CPT | DT40 Tdp1-/- hTDP1 cells, no CPT, ATP luminescence, 48 h | Potency, µM (top dose mostly 46.2 µM), actives largely listed as inhibitors | 420,000 compounds, 15% hits | AID 686978, 2013; note: nearly all actives have a fitted effect of over 55% in size
#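 Chicken DT40 Tdp1-/- cells stably complemented with human TDP1 were seeded at 400 cells/well with DMSO in place of 20 nM camptothecin. After compound pinning, cells grew at least 48 hr at 37 °C; viability read by CellTiter-Glo luminescence.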
# RORg inh: qHTS for inhibitors of ROR gamma transcriptional activity; Nuclear receptor ROR-gamma (Mus musculus), P51450; Drosophila S2 Gal4-RORgamma UAS-luciferase reporter, 20 h; Potency, µM (series often up to 53.6 µM), usual class: inhibitors; 310,000 compounds, 5.4% hits; note: nearly all actives have a fitted effect of over 60% in size
# Target sequence (P51450 whole entry, looked up, the tested form may be a part): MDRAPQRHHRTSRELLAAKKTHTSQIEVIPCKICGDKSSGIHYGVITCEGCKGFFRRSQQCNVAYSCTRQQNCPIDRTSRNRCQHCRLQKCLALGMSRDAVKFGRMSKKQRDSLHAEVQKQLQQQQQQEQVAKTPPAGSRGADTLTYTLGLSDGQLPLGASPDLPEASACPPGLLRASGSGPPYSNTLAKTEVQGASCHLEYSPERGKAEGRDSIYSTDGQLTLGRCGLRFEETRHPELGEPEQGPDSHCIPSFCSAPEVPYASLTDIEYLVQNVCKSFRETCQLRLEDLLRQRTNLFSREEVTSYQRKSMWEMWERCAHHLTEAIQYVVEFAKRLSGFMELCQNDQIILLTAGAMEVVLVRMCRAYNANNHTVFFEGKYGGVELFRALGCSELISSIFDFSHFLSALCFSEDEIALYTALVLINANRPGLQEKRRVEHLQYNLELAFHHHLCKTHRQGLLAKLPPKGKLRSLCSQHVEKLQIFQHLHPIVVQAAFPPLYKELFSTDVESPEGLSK
#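 In this cell-based reporter format, copper sulfate (700 uM final) drives Gal4–ROR gamma fusion expression from a metallothionein promoter in Drosophila Schneider cells; compounds preincubated 1 hr, reporter read after 20 hr at ambient temperature.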
# IL-1B inflam inh: qHTS for Inhibitors of Inflammasome Signaling: IL-1-beta AlphaLISA Primary Screen. AID 743279, 2014. 360,000 compounds, 4.7% hits. THP-1 LPS/ATP IL-1B secretion, AlphaLISA, 16 h; stronger effect = lower value. activity change, % at 57.5 µM; in the data active = activity change below about -50%; inconclusive = mostly about -30% to -49%
#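 Secreted IL-1B measured by AlphaLISA bead assay after 16 h compound exposure of THP-1 cells; compounds (final up to 57.5 uM) added 1 h before LPS (250 ng/mL) and ATP (1.25 mM) stimulation; lower signal means less secretion.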
# ELG1 DNA repair: qHTS screen for small molecules that inhibit ELG1-dependent DNA repair in human embryonic kidney (HEK293T) cells expressing luciferase-tagged ELG1. HEK293T ELG1-luciferase reporter, luminescence, 16 h; DNA damage induced by 5-fluorouridine. Potency, µM (top dose mostly 46.1 µM), actives largely listed as inhibitors. 330,000 compounds, 2.3% hits. AID 504467, 2011; note: nearly all actives have a fitted effect of over 55% in size
#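 5-Fluorouridine DNA damage + compound/DMSO, 2,000 cells/well, 16 h, 37 °C/5% CO2. ONE-Glo, 30 min RT, luminescence. Readout = decrease in reporter signal.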
# DT40 TDP1 CPT: qHTS for Inhibitors of human tyrosyl-DNA phosphodiesterase 1 (TDP1): qHTS in cells in presence of CPT; chicken DT40 Tdp1-/-;hTDP1 cells + 20 nM CPT, ATP luminescence, 48 h; Potency, µM (titrated, usually from 46.2 µM), usual class: inhibitors; 420,000 compounds, 12% hits; AID 686979, 2013; note: nearly all actives have a fitted effect of over 55% in size
#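 Cell growth measured by CellTiter-Glo luminescence after a minimum 48 h, 37 C compound exposure with 20 nM CPT in Tdp1-knockout DT40 cells stably expressing hTDP1, seeded 400/well; qHTS titration format.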
# VP16 counter: VP16 counterscreen qHTS for inhibitors of ROR gamma transcriptional activity; Potency, µM (series often up to 53.6 µM), most hits filed as inhibitors; 310,000 compounds, 3.5% hits; Drosophila S2 Gal4-VP16 UAS-luciferase, luminescence, 20 h;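 note: Gal4-VP16 expression switched on by copper sulfate through the metallothionein promoter; nearly all actives have a fitted effect of over 50% in size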
# A number is an active result; - = inactive; ? = inconclusive; . = not tested or not shown; [ ] = dose if it differs, or a comment. The list is not random: actives were taken first. Their share in the collection is about 21%. Unless noted, calls come from the whole dose curve; as a rule, active = well fitted curve in the direction sought with a large enough effect; inconclusive = small, poorly fitted or top-dose-only effect, or another doubt; inactive = no such curve, though single readings can be large; an effect the other way counts as inactive or inconclusive.
SMILES,DT40 TDP1 no CPT,RORg inh,IL-1B inflam inh,ELG1 DNA repair,DT40 TDP1 CPT,VP16 counter
CC(=O)c1cccc(NC(=O)Nc2sc3nc4n(c(=O)c3c2C)CCC(C)CC4)c1 (stereo unspecified),8.2µM,.,.,.,?,.
O=C1CC(c2ccco2)Cc2nc(Nc3ccc(F)cc3)ncc21 (stereo unspecified),23.1µM,-,?,-,?,-
Cc1nc2cc(-c3ccccc3)nn2c(C)c1CCC(=O)NCCc1ccccc1,?,.,.,.,16.4µM,.
CC(=O)c1sc(NC(=O)CN2C(=O)C3CCCCC3C2=O)nc1-c1ccccc1 (stereo unspecified),-,.,-,?,-,.
O=S(=O)(NCC1CN(S(=O)(=O)c2c(F)cccc2F)C1)c1ccc2c(c1)OCCO2,.,.,.,-,.,.
Cc1ccc(Cn2ccsc2=NC(=O)CCl)cc1,5.8µM,?,-100,-,12µM,?
NC(=O)C1CCN(c2ncnc3c(-c4ccccc4)nsc23)CC1,-,?,?,?,-,?
Cc1cn([C@@H](CCCCNC(=O)OC(C)(C)C)C(=O)NCCCCCCCCCCC(=O)N2CCN(C(=O)OC(C)(C)C)CC2)nn1,7.3µM,.,-,?,8.2µM,.
CCN1C(C)=C(C(=O)OC)C(c2ccccc2)N2C(=O)[C@@]3(C(=O)OC)O[C@@]12C1C(=O)CCCC13 (stereo partly specified),.,-[10 µM],.,.,.,-[10 µM]
Cc1cccc(C)c1-n1nnnc1C1(C)CCC(=O)N1C1CC1 (stereo unspecified),-,.,-,.,-,.
CCN(C(=O)c1ccc(C(=O)N(CC)c2ccccc2C)cc1)c1ccccc1C,16.4µM,.,.,.,?,.
CNC(=O)/C(C#N)=C/c1c(N2CCN(c3ccc(OC)cc3)CC2)nc2c(C)cccn2c1=O,?,-,?,?,?,-
Cc1cccc(C)c1C(O)c1ncc(-c2cccc(C(F)(F)F)c2)[nH]1 (stereo unspecified),?,.,-,.,?,.
COCc1cc(C)nc(SCC(=O)Nc2cccc(C)c2C)c1C#N,-,-,-,-,-,-[0.365 µM]
Cc1cccc(N(C)C(=O)Cn2c(=O)oc3cc(S(=O)(=O)N4CCCCC4)ccc32)c1,-,.,.,.,-,.
COc1ccc(-c2cc(C(=O)OC(C)C(=O)Nc3c(C)n(C)n(-c4ccccc4)c3=O)c3ccccc3n2)cc1 (stereo unspecified),?,-,-,15µM,-,-
Cc1cccc(N(CC(=O)NC2CCCC2)C(=O)c2csnn2)c1C,-,-,-,-,-,-
COc1ccc(C(=O)N2CCC(C(=O)O)CC2)cc1,-,-,-,-,-,-
CCOC(=O)N1CCN(C(=O)c2cn(C)c(=O)c3c2c2ccccc2n3C)CC1,25.1µM,-,-,?,?,-
COc1ccc(Cl)cc1NC(=O)CN(C)C1CCCCC1,?,-,-,-,?,-
COc1ccccc1NC(=O)CCN1CCC(C(N)=O)CC1,-,.,.,.,-,.
O=C1NC[C@H](c2ccccc2)N1,.,-,.,.,.,-
O=S(=O)(N1CCCCC1)N1CCN(CC(O)COc2ccc3cc(Br)ccc3c2)CC1 (stereo unspecified),11.2µM,-,-52.4,13µM,11.2µM,-
COc1ccc(-c2nnc3n2N=C(c2ccc(OC)c(OC)c2)CS3)c(OC)c1,.,-,.,.,.,-
CCC(=O)N1CCc2cc(S(=O)(=O)CCC(=O)N3CCN(c4ccccc4)CC3)ccc21,-,-,-,-,-,-
Oc1ccc(/C=N/Nc2nc(-c3ccc(Cl)cc3)cc(C(F)(F)F)n2)cc1,?,-,-99,26µM,?,-
COc1cccc(CN(C)C(=O)c2cc(COc3ccc4ncccc4c3)on2)c1,2.91µM,?,-,?,3.26µM,6.31µM
CCc1ccccc1NC(=O)CN1CCN(CC(=O)Nc2ccc(-c3ccccc3)cc2)CC1,16.4µM,-,-,-,?,-
